Experimental data reported in PMC12136788.
Positions count from the first letter of the chain named. Whole data set: some 24,000 sequences, median “enrichment r” near 0.99, cut for the highest 2% near 3.7. Only a selection was taken, and the highest values are over-represented in it overall.

T1: UNK ZnF1-3 (human, UniProt Q9C0B0 31-174)
T1 sequence: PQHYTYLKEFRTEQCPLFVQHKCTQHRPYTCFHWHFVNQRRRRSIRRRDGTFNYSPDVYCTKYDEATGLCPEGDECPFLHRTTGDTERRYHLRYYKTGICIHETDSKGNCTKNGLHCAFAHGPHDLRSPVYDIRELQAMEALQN

B1: chr16:94664806:94664807:+_ENSMUSG00000040785_ENSMUST00000117648|mus_mus|FALSE|FALSE (ssRNA)
RNA: GGGAGUUCUACAGUCCGACGAUCAUUAGGACUCUCAAAGUAUGCAGCGGCAUUUUCAUCUGCUCUGUUGCUGGCUACAAAAGAUGGCACCACUGGCAUGGAUCUUUGCAUUGGAUACUCAGAAGAAAUGUUGGCCAAAGGUGUCAACAGAGGAUUGAGCAUCA
B2: 15109990_15111016_889_CDS_ENSG00000179889_ENST00000396410|human|control|control (ssRNA)
RNA: GGGAGUUCUACAGUCCGACGAUCUGAGGAGACAUAACCCAGAGCCAAUGUUGCCAGAUUCACACCCUCCACAUGAAGCCAUAUGCCAUACUGCUCACAGAGUUCUUUCAAUCUCCCAAUCUUGUCUGUGUGUCCUACUGCUGCCAACAGAGGAUUGAGCAUCA
B3: 17503471_17513584_185_CDS_ENSG00000151552_ENST00000428702|human|control|control (ssRNA)
RNA: GGGAGUUCUACAGUCCGACGAUCCUUAAAGAGAGACUUGGAUUUGGCAUUGCCCCCGGCCCAUCCUCCAGCAACGCAAAGAAUUGCAUCCACCUUCUCUUCACCCAAGAGCUUUCCAACCUCAGCAGUCACCCAGUUGCGGGCCAACAGAGGAUUGAGCAUCA
B4: chr10:33190432:33190433:-_ENSG00000150093_ENST00000302278|hu_mus|hu_hu_hu_mus_True|1_98 (ssRNA)
RNA: GGGAGUUCUACAGUCCGACGAUCUACAUUUUCCAAACCUGCACAUGAAUAAAACCCUGGCCACAGAGCCCCAAAACUACCCUACUGUGACUAAGAUGCUGCUGCUGUGAGCUUGGUGUUGCAAAAUCCGCCUGAGUCAGUACUCAACAGAGGAUUGAGCAUCA
B5: chr10:33190432:33190433:-_ENSG00000150093_ENST00000302278|hu_mus|hu_hu_hu_mus_True|68_98 (ssRNA)
RNA: B4 RNA with C71U, A75G, C137A, A138G, U140A, A141U, C142U, U143C
B6: chr6:35837335:35837336:-_ENSG00000096063_ENST00000361690|hu_mus|FALSE|FALSE (ssRNA)
RNA: GGGAGUUCUACAGUCCGACGAUCGGGCUCCUGCUCAUCCCCAGAAGGUGUAUCUGCCCGAAUGCUCUCCUCCAGCUGGGUGAUGUCCUGUCGGGUGAGUGACUGCUCUGCAGAGGAUUGGCACACCAUGGUCUCAGAGGCCGUCAACAGAGGAUUGAGCAUCA
B7: chr2:126475859:126475860:-_ENSMUSG00000027361_ENSMUST00000110424|mus_mus|FALSE|FALSE (ssRNA)
RNA: GGGAGUUCUACAGUCCGACGAUCAGUUUCUGAAGAAUUGGACAAUGGGGCAGAAGCUUCAGCUAAGGCAGCUAACGUAGCUAAUACUGACGUAGAGGAGUUUCCAAACUGAACAGCAGAUACUCCUGUUUCAUCUGUGAGGUUCAACAGAGGAUUGAGCAUCA
B8: chr17:25041749:25041750:-_ENSMUSG00000024163_ENSMUST00000117509|mus_hu|FALSE|FALSE (ssRNA)
RNA: GGGAGUUCUACAGUCCGACGAUCCGAGGGAUAGGGGCGCUUGGCCGGAGGGGGGCUGGAGGAAGAGCUGAAGAGGCGGCUGAAGAACUGCCAGAUGGUCGACUUCUUCUUCUCCUGGACGGAUGGGUGCUCUCGGGACGCUCUCAACAGAGGAUUGAGCAUCA
B9: chr17:60770872:60770873:+_ENSG00000011028_ENST00000303375|hu_hu|hu_hu_hu_mus_True|18_58 (ssRNA)
RNA: GGGAGUUCUACAGUCCGACGAUCUCUUUAAAAAAAAAAAAAAAAAGACAAACAAUAAUAGCACAUUUCGAGAAUCAUCAACUACAGUAGAGGGUCCGCUUUGAGUUUUUGUUCACAACAUUGUCCCCUGGGACACGGGGACUGCAACAGAGGAUUGAGCAUCA
B10: chr17:60770872:60770873:+_ENSG00000011028_ENST00000303375|hu_mus|FALSE|FALSE (ssRNA)
RNA: B9 RNA with U77A, C78G, G86A, A117U, A119G, U121C, G122C, C124G, C126A
B11: chr17:60770872:60770873:+_ENSG00000011028_ENST00000303375|hu_hu|hu_hu_hu_mus_True|18_88 (ssRNA)
RNA: B9 RNA with A47U, C48U, A49U, C52A, U55C, U77A, C78G, G86A
B12: chr17:60770872:60770873:+_ENSG00000011028_ENST00000303375|hu_hu|hu_hu_hu_mus_True|48_48 (ssRNA)
RNA: GGGAGUUCUACAGUCCGACGAUCUCUUUAAAAAAAAAAAAAAAAAGACAAACAAUAAUAGCACAUUUCGAGAAUCAAGAACUACAAAGAAAGGGCCGCUUUGAGUUUUUGUUCACAUCGUCCUGCACUGGGACACGGGGACUGCAACAGAGGAUUGAGCAUCA
B13: chr17:60770872:60770873:+_ENSG00000011028_ENST00000303375|hu_hu|hu_hu_hu_mus_True|18_48 (ssRNA)
RNA: B12 RNA with U117A, G119A, C121U, C122G, G124C, A126C
B14: chr17:60770872:60770873:+_ENSG00000011028_ENST00000303375|hu_hu|hu_hu_hu_mus_True|1_8 (ssRNA)
RNA: GGGAGUUCUACAGUCCGACGAUCUCUUUAAAAAAAAAAAAAAAAAGACAAACAAUAAUAGCACAUUUCGAGAAUCAAGAACUACAAUAGAGGGUCCGCUUUGAGUUUUUGUUCACAUCGUCCUGCAACGCUGUCGCACCAGGACAACAGAGGAUUGAGCAUCA
B15: chr17:60770872:60770873:+_ENSG00000011028_ENST00000303375|hu_hu|hu_hu_hu_mus_True|1_1 (ssRNA)
RNA: B14 RNA with A127C, C128U, C130G, U131G, G132A, U133C, C134A, G135C, C136G
B16: chr17:60770872:60770873:+_ENSG00000011028_ENST00000303375|hu_hu|hu_hu_hu_mus_True|48_88 (ssRNA)
RNA: B12 RNA with A47U, C48U, A49U, C52A, U55C
B17: chr17:60770872:60770873:+_ENSG00000011028_ENST00000303375|hu_hu|hu_hu_hu_mus_True|88_88 (ssRNA)
RNA: B12 RNA with A47U, C48U, A49U, C52A, U55C, A87U, G88A, A89G, A91G, G94U
B18: chr17:60770872:60770873:+_ENSG00000011028_ENST00000303375|hu_hu|hu_hu_hu_mus_True|18_18 (ssRNA)
RNA: B9 RNA with U77A, C78G, G86A
B19: chr17:60770872:60770873:+_ENSG00000011028_ENST00000303375|hu_hu|hu_hu_hu_mus_True|48_58 (ssRNA)
RNA: B12 RNA with A77U, G78C, A86G
B20: chr13:100200933:100200934:-_ENSMUSG00000052727_ENSMUST00000064762|mus_hu|FALSE|FALSE (ssRNA)
RNA: GGGAGUUCUACAGUCCGACGAUCAGAGGUGAGUGAGGCAUAUAAGGACAUAUCUCUGGGAGGAGCAACAUCGGAUAGAGUAUCUUCUUGGAGAGGAGAAGCGAUCUGAGAAGGGGUAUGAGCAGAAGAGGUGGACGGGGAGGCCAACAGAGGAUUGAGCAUCA
B21: chr14:21343058:21343059:-_ENSMUSG00000021816_ENSMUST00000161445|perfect_dup|FALSE|FALSE (ssRNA)
RNA: GGGAGUUCUACAGUCCGACGAUCUGUAGUUUGACUUUUUCUGUACAUUCUAUAGCCUGCAUCUUGAGCUUCAUGAGCUCUAAUAAUCGAUAACAAAUUAUUGUUUUGCAAAAAUUCACACACUGCUGGAUAGUUAUAAAAAUACAACAGAGGAUUGAGCAUCA
B22: chr2:216981417:216981418:+_ENSG00000079246_ENST00000392132|hu_hu|hu_hu_hu_mus_True|58_68 (ssRNA)
RNA: GGGAGUUCUACAGUCCGACGAUCCUGAUACUGGUCCUUGCCAGCAAGGGCAUUAUCAGUGCCAUCUGUACCAAACAGGACUAAAGCAAUCUCAUCUUUGCUCUCCGAAAAUACCUGUCGUUGGACAAACAUAGUCAUCACUUUCAACAGAGGAUUGAGCAUCA

target: T1, UNK ZnF1-3; assay: nsRBNS (natural sequence RNA bind-n-seq); RBNS binding buffer (assumed for nsRBNS): 25 mM Tris pH 7.5, 150 mM KCl, 3 mM MgCl2, 0.01% Triton X-100, 500 ug/ml BSA, 20 U/ml SUPERase-In, 4 C; UNK is unkempt and MSI1 is Musashi-1; names of the RNAs are library labels; protein concentration not given here; high values mean tight binding

Question: For B1, which binding signal is on record?
Answer: The binding signal was 1.22 enrichment R.

Question: For B2, which binding signal is on record?
Answer: The binding signal was 1.36 enrichment R.

Question: For B3, which binding signal is on record?
Answer: The binding signal was 1.33 enrichment R.

Question: Which binding signal does the source give for B4 here?
Answer: The binding signal was 1.13 enrichment R.

Question: B5 was tested. Which binding signal did it give?
Answer: Its binding signal is 0.909 enrichment R.

Question: Which binding signal does the source give for B6 here?
Answer: The binding signal was 3.58 enrichment R.

Question: For B7, which binding signal is on record?
Answer: The binding signal was 1.31 enrichment R.

Question: Which binding signal does the source give for B8 here?
Answer: The binding signal was 1.43 enrichment R.

Question: How did the binding signal turn out when B9 was run?
Answer: Its binding signal is 3.65 enrichment R.

Question: With B10 as the binder, how does the binding signal read?
Answer: Its binding signal is 4.24 enrichment R.

Question: For B11, which binding signal is on record?
Answer: The binding signal was 3.34 enrichment R.

Question: For B12, which binding signal is on record?
Answer: The binding signal was 3.87 enrichment R.

Question: With B13 as the binder, how does the binding signal read?
Answer: Its binding signal is 3.63 enrichment R.

Question: Which binding signal does the source give for B14 here?
Answer: The binding signal was 3.63 enrichment R.

Question: B15 was tested. Which binding signal did it give?
Answer: The binding signal was 3.11 enrichment R.

Question: B16 was tested. Which binding signal did it give?
Answer: Its binding signal is 3.6 enrichment R.

Question: B17 was tested. Which binding signal did it give?
Answer: The binding signal was 4.21 enrichment R.

Question: For B18, which binding signal is on record?
Answer: Its binding signal is 4.15 enrichment R.

Question: With B19 as the binder, how does the binding signal read?
Answer: The binding signal was 3.59 enrichment R.

Question: B20 was tested. Which binding signal did it give?
Answer: The binding signal was 3.67 enrichment R.

Question: With B21 as the binder, how does the binding signal read?
Answer: The binding signal was 1.03 enrichment R.

Question: For B22, which binding signal is on record?
Answer: The binding signal was 0.678 enrichment R.
